# Screening results deposited in PubChem BioAssay by Johns Hopkins Ion Channel Center.
# KCNQ2 block – blocks the rat KCNQ2 potassium channel; AID 2156; O88943; actives 1.1% (n = 310,000); B-score at 10 µM; CHO-K1 KCNQ2, FluxOR thallium flux, 20 min; stronger effect = lower value;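 active means fluorescence ratio B-score at most minus 3 library SDs, with starting brightness B-score within 2 library SDs, cut at about -5.5 in these data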
# KCNQ2 pot – KCNQ2 (rat) channel potentiation; CHO-K1 KCNQ2, FluxOR thallium flux fluorescence; stronger effect = higher value; B-score at 10 µM; actives 0.54% (n = 310,000);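 active means fluorescence ratio B-score at least 3 SD of library B-scores, with initial fluorescence B-score within 3 of them, cut at about 5.3 in these data; same plate scores as AID 2156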;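 further: B-score of peak minus minimum over baseline fluorescence ratio after K+ and Tl+ stimulus; positive B-score means potentiation of KCNQ2 with more thallium influx and brighter signal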
# The depositor's hits bear a star; i = inactive; / = no result given. Most compounds without a hit are left out; they make up all but 1.6% or so of the library.
SMILES,KCNQ2 block,KCNQ2 pot
O=C(O)Cn1ncn(-c2ccc(OC(F)(F)F)cc2)c1=O,i,0.77
CCc1ccc(C(=O)CSc2nc3cc(S(=O)(=O)N4CCOCC4)ccc3n2CC)cc1,i,/
O=C(CN1CCN(C(=O)C2CCCO2)CC1)Nc1ccc(Cl)cc1 (stereo not drawn),i,1.28
Cc1ccc(-c2ccc(/C=N\NC(=O)c3cc4c(ccc5ccccc54)o3)o2)cc1[N+](=O)[O-],i,0.08
CCCCNc1c(-c2cccc(-c3ccc(OC)cc3)c2)nc2ccc(C)cn12,-6.06*,-6.06
N#CC1(C#N)CC(C=O)=C(N)C1(C#N)CC(=O)C12CC3CC(CC(C3)C1)C2 (stereo not drawn),i,/
COC(c1ccccc1)c1nnc(CCC(=O)N(C)Cc2cccc(-n3cccn3)c2)o1 (stereo not drawn),i,/
O=C(CN1CCCCCC1)Nc1ccccc1[N+](=O)[O-],i,/
CC(C)CN(C(=O)COC(=O)c1nc(Cl)ccc1Cl)c1c(N)n(Cc2ccccc2)c(=O)[nH]c1=O,i,/
CC12CCC(=O)N1C(C(=O)Nc1ccc(Cl)c(Cl)c1)CS2 (stereo not drawn),i,/
CC(C)N=c1cc2n(-c3ccc(Cl)cc3)c3ccccc3nc-2cc1Nc1ccc(Cl)cc1,-7.95*,-7.95
COc1ccccc1Nc1cc(C(=O)N2CCc3ccccc3C2)c2ccccc2n1,-6.28*,-6.28
O=C(c1ccco1)N1CCN(Cc2nnc(-c3cccc(Br)c3)o2)CC1,i,0.6
CC1CCN(CC(O)CN2c3ccccc3Sc3ccccc32)CC1 (stereo not drawn),i,/
COc1cc2c(cc1OC)CN(C(=O)/C=C/c1ccccc1[N+](=O)[O-])CC2,i,/
COc1ccc(C(=O)c2c(C)c3ccccc3n2CC(O)CNC(C)C)cc1 (stereo not drawn),i,0.75
COc1ccc(NC(=O)CN2C(=O)NC3(CCCC3)C2=O)c(OC)c1,i,/
COc1ccccc1-c1cc(C(=O)N2CCc3ccccc3C2)c2ccccc2n1,i,/
CC(C)S(=O)(=O)C1=NSC2=NC(=O)/C(=C\c3ccc(-c4ccccc4)o3)C(=N)N21,-5.94*,-5.94
CCOC(=O)c1ccc(N2C(=O)C(C)=C(C)C2=O)cc1,i,/
O=C(O)c1ccccc1C(=O)c1ccc2c(c1)N(Cc1ccc(Cl)c(Cl)c1)C(=O)CO2,i,/
Cc1c(O)nc(SCC(=O)Nc2ccc3c4c(cccc24)CC3)n(-c2ccccc2)c1=O,i,11.7*
CNC(=O)c1cc(NC(=O)CCn2nc(-c3ccccc3)c3ccccc3c2=O)ccc1OC,i,2.77
O=C(NCC1COc2ccccc2O1)c1cccs1 (stereo not drawn),i,/
NC(=O)CCn1c2ccccc2c2ccccc21,i,0.2
SMILES,KCNQ2 block,KCNQ2 pot
Cc1cc(C)c(S(=O)(=O)N2CCCc3ccccc32)c(C)c1,i,/
Cc1ccccc1NC(=O)CSCc1nc(N)nc(Nc2ccccc2C)n1,i,5.7*
Cc1ccc(S(=O)(=O)N2CCN(C(=O)COC(=O)/C=C/c3ccccc3[N+](=O)[O-])CC2)c(C)c1,i,/
C/C(=N\Nc1cccc(Cl)c1)C1(C)N(O)C(C)(C)C(c2ccco2)=[N+]1[O-] (stereo not drawn),-6.36*,-6.36
CCN1CCN(S(=O)(=O)c2ccc(Cl)c(C(=O)Nc3ccccc3N3CCCCC3)c2)CC1,-5.58*,-5.58
Cc1cc(C)cc(NC(=O)Cn2c(-c3ccccc3Cl)nc3ccccc32)c1,i,1.06
Cc1ccc(S(=O)(=O)N(CC(=O)NCc2ccco2)Cc2ccc(F)cc2)cc1,-7.28*,-7.28
O=C(OC(C(=O)Nc1cc(Cl)cc(Cl)c1)c1ccccc1)C1=COCCO1 (stereo not drawn),i,/
COC(=O)C1=NN(C(=O)c2ccccc2)C(C)(O)C1 (stereo not drawn),i,1.54
CNS(=O)(=O)c1cc(-c2nnc(N3CCOCC3)c3ccccc23)ccc1C,i,/
COc1cc(C(=O)NNC(=S)Nc2ccc(S(N)(=O)=O)cc2)cc(OC)c1OC,-6.09*,-6.09
C=CCn1c(SCc2c(C)noc2C)nc2sc(C)c(C)c2c1=O,-6.52*,-6.52
CCOC(=O)CCSc1nc(C(C)(C)C)cc(C(F)(F)F)c1C#N,i,/
CC1(C)Cc2ccccc2-c2nc(NN)[nH]c(=O)c21,i,/
CCOC(=O)CNC(=O)c1ccc(Br)s1,i,/
COc1cccc(-n2c(CN3CCN(c4cccc(C)c4)C(C)C3)nc3ccc([N+](=O)[O-])cc3c2=O)c1 (stereo not drawn),-5.78*,-5.78
COc1ccccc1OCC(=O)N(Cc1nc(-c2ccc(Cl)cc2)no1)C(C)C,i,/
Cc1ccc(/C=C/C(=O)NC(C)c2ccccc2)cc1 (stereo not drawn),i,3.84
O=C(CSc1nnnn1C1CCCC1)N1CCCc2ccccc21,i,/
Cc1ccc(S(=O)(=O)Oc2ccccc2/C=N/NC(=O)c2c(Cl)cnn2C)cc1,-6.05*,-6.05
Cc1cccc(S(=O)(=O)N(CC(=O)Nc2ccccc2C)Cc2ccco2)c1,-5.84*,-5.84
CCCCNC(=O)COC(=O)c1ccc(NC(C)=O)cc1,i,/
CCC(c1nnc(SCc2nc3ccccc3s2)n1Cc1ccccc1)N(C)C (stereo not drawn),-6.34*,-6.34
COc1ccc(/C(O)=C2\C(=O)C(=O)N(c3cc(C)on3)C2c2cccc(OC)c2OC)cc1C (stereo not drawn),i,0.65
COC(=O)c1c(O)cc(C(C)(C)C)n(-c2ccc(F)cc2)c1=O,i,1.55
SMILES,KCNQ2 block,KCNQ2 pot
Cc1ccc(-c2c(C(=O)NCc3ccc(F)cc3)oc(=O)c3ccccc23)cc1,i,9.22*
CC(=O)OC1C2CCC1C([N+]1(C)CCCCC1)CC2 (stereo not drawn),i,2.77
Cc1cccc(Cc2cnc(N3C(=N)SC(C)C3=O)s2)c1 (stereo not drawn),i,6*
Cc1ccc(NC(=O)c2ccc(CNc3c(N4CCC(C)CC4)c(=O)c3=O)cc2)cc1,i,/
COc1ccc(C2c3ccc4ccccc4c3Oc3ncn(CCN(C)C)c(=N)c32)cc1 (stereo not drawn),i,/
CCN1CCCC1CNC(=O)c1ccc2c(c1)NC(=O)/C(=C\c1ccc(C)cc1)S2 (stereo not drawn),-7.56*,-7.56
COc1cccc2sc3ccc(C#CC4(O)CCCCC4)cc3c(=O)c12,-6.7*,-6.7
O=C(CCN1C(=O)[C@@H]2Cc3ccccc3CN2C1=O)NCc1ccccc1Cl,i,/
c1ccc(CC2CCN(C3=Nc4cccc5cccc3c45)CC2)cc1,-5.96*,-5.96
Cc1ccc(C)n1-c1ccc(C(=O)NN)s1,-5.68*,-5.68
CC1CCc2c(sc3nc(C(C)(C)C)nc(N4CCN(C(=O)CCl)CC4)c23)C1 (stereo not drawn),i,/
O=S(=O)(c1cccc(-c2n[nH]c(=S)n2C2CCCC2)c1)N1CCOCC1,i,1.34
COc1ccccc1CC(=O)NC1CCCCCC1,i,1.85
CNS(=O)(=O)c1ccc(Cl)nc1,i,/
CCCCCCCC(=O)N/N=C/c1ccc([N+](=O)[O-])o1,i,8.17*
COc1cccc(-c2cc3nc4c(c(N5CCC6(CC5)OCCO6)n3n2)CCC4)c1,-7.01*,-7.01
O=C(NCCCN1CCOCC1)C1Cc2c(ccc3ccccc23)O1 (stereo not drawn),i,/
COc1cc(NC(=O)CCc2nnc3ccc(N4CCCCC4)nn23)cc(OC)c1OC,i,/
